pPAFAH FP inh – inhibitors of human plasma PAF acetylhydrolase (pPAFAH); recombinant pPAFAH, FP-rhodamine probe fluorescence polarization; inhibition, % at 3.39 µM; actives 1.5% (n = 330,000);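 active = inhibition above the mean inhibition across the screen plus 3 SD, cut at about 25% in these data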;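 note: inhibitors block binding of the rhodamine activity-based probe so polarization drops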
Fam108B inh – Fam108B inhibition, counter-screen for RBBP9 inhibitors | recombinant Fam108B, FP-Rh probe fluorescence polarization | inhibition, % at 9.51 µM | actives 0.33% (n = 300,000) | AID 1947;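 active = inhibition above the screen mean inhibition plus 3 SD, computed separately per campaign, cut at about 18% in these data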;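 note: inhibitors lower polarization as less probe binds the enzyme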
GSTO1 inh – counter-screen for RBBP9 inhibitors: inhibitors of human GSTO1. recombinant GSTO1, activity-based probe fluorescence polarization. inhibition, % at 5.96 µM. P78417. actives 1.1% (n = 300,000);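 active = inhibition above the campaign mean inhibition plus 3 SD, cut at about 35% in these data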
Target sequence (P78417 whole entry, looked up): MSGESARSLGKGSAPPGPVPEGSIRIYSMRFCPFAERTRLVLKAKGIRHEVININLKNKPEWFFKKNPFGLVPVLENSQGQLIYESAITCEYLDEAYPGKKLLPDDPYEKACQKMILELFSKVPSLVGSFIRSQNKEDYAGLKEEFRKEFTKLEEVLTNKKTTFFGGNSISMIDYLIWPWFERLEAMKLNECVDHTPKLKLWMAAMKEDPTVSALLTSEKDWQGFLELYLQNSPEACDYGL
PAD4 FP inh – PAD4 (human) enzyme inhibition; Q9UM07; recombinant PAD4, RCA probe fluorescence polarization; inhibition, % at 6.36 µM; actives 0.41% (n = 330,000); AID 485272;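 active = percent inhibition above a cutoff equal to the mean of all tested compounds plus 3 SD, cut at about 15% in these data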
PME-1 inh – blocks human protein phosphatase methylesterase 1; recombinant PME-1, FP-Rh probe fluorescence polarization; inhibition, % at 5.9 µM; actives 0.53% (n = 320,000);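 active = inhibition above the campaign mean of all compounds plus 3 SD, cut at about 26% in these data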;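 note: competitive labeling of PME-1 active site by serine hydrolase directed probe; inhibitors block probe labeling so polarization falls and inhibition rises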
Target sequence (Q9Y570 whole entry, looked up): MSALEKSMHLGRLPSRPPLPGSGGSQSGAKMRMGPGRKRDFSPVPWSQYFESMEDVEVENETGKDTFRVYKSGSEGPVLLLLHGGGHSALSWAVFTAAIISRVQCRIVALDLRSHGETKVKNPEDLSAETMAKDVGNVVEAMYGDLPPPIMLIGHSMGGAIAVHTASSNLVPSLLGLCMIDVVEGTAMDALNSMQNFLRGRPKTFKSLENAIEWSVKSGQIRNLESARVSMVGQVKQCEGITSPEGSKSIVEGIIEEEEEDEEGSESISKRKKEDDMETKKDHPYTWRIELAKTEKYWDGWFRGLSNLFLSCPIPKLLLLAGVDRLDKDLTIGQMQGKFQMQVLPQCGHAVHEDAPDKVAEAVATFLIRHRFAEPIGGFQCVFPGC
PAD4 FP conf – confirmation of human PAD4 inhibitors | shares compounds with PAD4 FP inh | recombinant PAD4, RCA probe fluorescence polarization | inhibition, % at 6.36 µM | actives 28% (n = 1,200);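 active = mean inhibition across replicates above the hit cutoff set by the earlier primary screen, cut at about 15% in these data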;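 note: inhibitors block active-site labeling by the probe so polarization falls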
Each line names hits and unclear results; the compound was inactive in the other large screens (follow-up assays come after a bar, where shown). A selection: hits, their analogues and other compounds. The true share with any hit is near 2.3%.

COc1ccc(/C=N/Nc2ncnc3c2[nH]c2ccccc23)c(OC)c1OC	none
FC(F)Oc1ccc(-c2csc(NNC3=NCCCCC3)n2)cc1	PAD4 FP inh 19.5 | PAD4 FP conf inactive
CCSCC1COC(c2cccn2Cc2ccc(C)cc2)=N1 (stereo unspecified)	none
COc1ccc(OC)c(N/C(C)=C/C(=O)c2ccncc2)c1	PAD4 FP inh 23 | PAD4 FP conf inactive
O=C(c1cn(-c2ccccc2)nc1-c1cccnc1)N1CCCC(C(F)(F)F)C1 (stereo unspecified)	none
Cc1cnccc1CNC(=O)CC1C(=O)NCCN1CC(C)(C)C (stereo unspecified)	none
O=C(COC(=O)CNC(=O)c1ccccc1F)Nc1ccc2[nH]c(=O)[nH]c2c1	none
COc1ccccc1N1CCN(C(=O)c2coc(=O)c(Br)c2)CC1	PAD4 FP inh 34 | PAD4 FP conf inactive
CCO/C(=C/c1sc2ccc(OC)cc2[n+]1CCCS(=O)(=O)[O-])CC	PAD4 FP inh 19.4 | PAD4 FP conf inactive
Cc1cccc(NC(=O)C(CC(C)C)NC(=O)C2CCC(C)CC2)n1 (stereo unspecified)	PAD4 FP inh 20 | PAD4 FP conf inactive
CC(C)OCCCNC(=O)CN1C(=O)CSc2ccc(S(=O)(=O)N3CCCCC3)cc21	none
O=C(NCc1ccc2c(c1)OCO2)c1cccc(C(=O)NCc2ccc3c(c2)OCO3)c1	none
Cc1ccc(S(=O)(=O)N(C(=O)c2ccco2)c2cc3sc(=O)oc3c3ccccc23)cc1	GSTO1 inh 66, PAD4 FP inh 21 | PAD4 FP conf inactive
O=S(=O)(CCSc1nc2ccccc2s1)c1nc2ccccc2s1	PAD4 FP inh 50 | PAD4 FP conf 41
NC(=O)c1snnc1-c1ccccc1	none
Cc1c(NC(=O)CSc2nccn2C)c(=O)n(-c2ccccc2)n1C	PAD4 FP inh active | PAD4 FP conf inactive
C=CCn1c(C)nc2ccccc2c1=O	none
NS(=O)(=O)c1ccc(CNC(=O)CCSCCC(=O)NCc2ccc(S(N)(=O)=O)cc2)cc1	none
CC(=O)SCC(=O)N=c1sc2cc(F)ccc2n1C	PAD4 FP inh 20 | PAD4 FP conf 19
COC(=O)C1=C(C)N(Cc2ccccc2)C(=NCCCCO)N[C@H]1CCc1ccccc1	none
CC1(C)COC(c2ccc(F)c([N+](=O)[O-])c2)=N1	none
Cc1cc(S(=O)(=O)NCc2ccccc2)ccc1OCC(=O)NCc1ccncc1	none
CN(C)c1ccc(NC(=S)c2ccc3ccccc3n2)cc1	PAD4 FP inh 38 | PAD4 FP conf inactive
CC(CC(=O)Nc1ccc2c(c1)OCO2)c1ccccc1 (stereo unspecified)	none
Cc1ccc(-c2csc(NC(=O)CSC3=NCCS3)n2)cc1	PAD4 FP inh 20 | PAD4 FP conf 16
Cc1nnc(SCC(=O)c2ccc(Cl)cc2)n(N)c1=O	PAD4 FP inh 26 | PAD4 FP conf inactive
Brc1ccc(-c2nc(-c3ccncc3)no2)o1	PAD4 FP inh 15 | PAD4 FP conf inactive
Cc1cc(C)c2c(c1)-c1c(ssc1=S)C(C)(C)N2C(=O)CN1C(=O)c2ccccc2C1=O	PAD4 FP inh 24 | PAD4 FP conf 38
Cc1ccc(C2CC(=O)Oc3cc(O)ccc32)cc1 (stereo unspecified)	PAD4 FP inh 60 | PAD4 FP conf 63
O=C(Oc1cccc(-c2cnc3ccccc3n2)c1)c1ccco1	PAD4 FP inh 24.3 | PAD4 FP conf 19.2
COc1ccc(CNC(=O)COC(=O)c2ccccc2C(=O)c2ccccc2)cc1	none
C=CCN1C(=O)/C(=C2/Sc3ccccc3N2CC)SC1=S	none
CCC1C(=O)N=C(SCC(=O)Nc2ccc(S(N)(=O)=O)cc2)NC1=O (stereo unspecified)	PAD4 FP inh 15.5 | PAD4 FP conf inactive
CCc1nnc(N/N=C/c2ccccc2Cl)n1N	PAD4 FP inh 36 | PAD4 FP conf inactive
Cc1cc(C)nc(N/N=C/c2ccc(N3CCOCC3)cc2)n1	none
CCCn1cc2c(c1-c1ccc(C)cc1)c(=O)n(C)c(=O)n2C	none
O=[N+]([O-])c1ccc(Cl)c(S(=O)(=O)Nc2cccc(-c3ccc(N4CCCC4)nn3)c2)c1	none
Cc1ccc(/C(=N/Nc2nc3ccccc3s2)C2=C(O)c3ccccc3C2=O)cc1	PAD4 FP inh 42 | PAD4 FP conf 17
Cc1c(C(=O)N(C)CCCCN2CCOCC2)oc2c(F)cccc12	none
CCOC(=S)SCC(=O)Nc1nc(-c2ccccc2)cs1	PAD4 FP inh 25 | PAD4 FP conf 25
NNC(=O)c1snnc1-c1ccccc1	PAD4 FP inh 39.6 | PAD4 FP conf inactive
COc1ccc(/C=N/Nc2nnc(C)n2N)cc1OC	PAD4 FP inh 25.4 | PAD4 FP conf inactive
CC1CCCN(C(=O)Cn2nnc(-c3ccccc3F)n2)C1 (stereo unspecified)	none
Cc1cc(SC#N)cc(C)c1NC(=O)CCl	GSTO1 inh 66, PAD4 FP inh 25 | PAD4 FP conf inactive
O=C(Nc1nc(=O)c2ccccc2s1)c1ccc(F)cc1	PAD4 FP inh 16 | PAD4 FP conf inactive
Oc1ccccc1CNc1cccc2cccnc12	pPAFAH FP inh 33.5, PAD4 FP inh 34.8 | PAD4 FP conf inactive
CCN(Cc1ccc2c(c1)OCCO2)C(=O)CSc1nc(C)nc2sc(C)c(C)c12	PAD4 FP inh 79 (no result: Fam108B inh, GSTO1 inh) | PAD4 FP conf inactive
NC(=S)NNc1cccc2cccnc12	GSTO1 inh 62.2, PAD4 FP inh 29.4 | PAD4 FP conf inactive
CC1COC(c2cccn2Cc2ccccc2Cl)=N1 (stereo unspecified)	PAD4 FP inh 44.7 | PAD4 FP conf inactive
CCC1(CC)NC(=O)N(CC(=O)Nc2cccc3ccccc23)C1=O	none (no result: Fam108B inh, GSTO1 inh, PME-1 inh)
COc1ccc(CCN(C)C(=O)CSc2nc3ncc(Cl)cc3[nH]2)cc1OC	none
O=C1c2ccccc2C(=O)C12OC2c1ccc(Cl)cc1Cl (stereo unspecified)	PAD4 FP inh 35.8 | PAD4 FP conf 39.6
O=C1NCCOC(=O)[C@@H](Cc2ccc(F)cc2)C/C=C\C[C@@H]1CC(=O)N(CCO)Cc1ccccc1	PAD4 FP inh 19.5 (no result: Fam108B inh, GSTO1 inh, PME-1 inh) | PAD4 FP conf inactive
CN(C)CCN[C@H]1CCC2C3CC=C4C[C@@H](O)CC[C@]4(C)C3CC[C@@]21C (stereo partly specified)	none (no result: Fam108B inh, GSTO1 inh, PME-1 inh)
CCOc1ccc(C(=O)NC(=S)Nc2ccc(NC(=O)c3ccco3)c(C)c2)cc1[N+](=O)[O-]	none
Cc1cc(=O)oc2cc(NC(=O)c3cccc(S(C)(=O)=O)c3)ccc12	PAD4 FP inh 19.1 | PAD4 FP conf 19.6
CCC(=O)Nc1ccccc1Sc1ncnc2scc(-c3ccccc3)c12	PAD4 FP inh 21.4 | PAD4 FP conf inactive
Oc1ccc(Nc2ncnc3c2oc2ccccc23)cc1	none
CCC/C=N/NC(=O)c1cc(Br)ccc1O	none
COc1ccc(C2C(C(N)=O)=C(C)Nc3nc(CCCO)nn32)cc1OC (stereo unspecified)	none
O=C(Cn1sc2ccccc2c1=O)NC12CC3CC(CC(C3)C1)C2	PAD4 FP inh 16 | PAD4 FP conf 30
O=S(c1ccc2ccccc2c1)c1cnns1 (stereo unspecified)	PAD4 FP inh 18.8 | PAD4 FP conf 18.6
